According to PubChem BioAssay:
The source made the active and inactive calls.

What was measured:
[1] = molecular target: Albumin (Bos taurus) (UniProt P02769); experiment: bovine serum albumin binders on microarray, profiling panel, artefact control for SMM control protein annotation, biochemical, small-molecule microarray, Alexa647 label, 635/667 nm fluorescence (AID 1118); details: BSA-A647 binding, fluorescence 635 nm, higher = more signal;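 note: score merges 667 nm emission intensity and signal-to-noise per printed compound spot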
Chain of Albumin (Bos taurus) (P02769 whole entry, looked up): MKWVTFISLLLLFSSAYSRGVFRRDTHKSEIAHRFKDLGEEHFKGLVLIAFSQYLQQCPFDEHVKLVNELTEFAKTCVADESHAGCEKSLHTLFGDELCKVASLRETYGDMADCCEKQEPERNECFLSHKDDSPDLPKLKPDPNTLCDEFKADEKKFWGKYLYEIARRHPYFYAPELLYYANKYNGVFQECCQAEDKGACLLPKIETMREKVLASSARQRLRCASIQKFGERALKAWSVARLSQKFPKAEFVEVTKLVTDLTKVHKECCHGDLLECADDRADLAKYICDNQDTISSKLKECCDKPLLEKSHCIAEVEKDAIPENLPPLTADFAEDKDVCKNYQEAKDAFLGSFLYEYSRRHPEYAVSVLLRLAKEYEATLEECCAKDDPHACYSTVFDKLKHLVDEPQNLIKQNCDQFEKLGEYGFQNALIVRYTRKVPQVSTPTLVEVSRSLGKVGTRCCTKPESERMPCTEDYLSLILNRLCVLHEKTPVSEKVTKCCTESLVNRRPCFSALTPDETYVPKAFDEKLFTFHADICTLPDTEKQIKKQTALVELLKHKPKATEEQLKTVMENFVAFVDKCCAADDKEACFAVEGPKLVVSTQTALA

[2] = small-molecule microarray binders of probe aXIP, primary screen, biochemical, NeuroSMM set, 635/667 nm fluorescence (AID 1119); details: higher = more signal, called active from +8 up or from −8 down;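 note: probe is the protein aXip251-270 applied at 1 µg/mL to compound-printed slides; binding of probe to printed compounds measured as 667 nm fluorescence plus signal to noise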
[3] = small-molecule binders of probe aNOTCH3, primary screen, biochemical, small-molecule microarray, 635/667 nm fluorescence (AID 1120); details: higher = more signal;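 note: probe is a biotin-tagged antibody raised against NOTCH3 rather than NOTCH3 protein; score merges spot fluorescence near 667 nm with spot signal to noise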
[4] = small-molecule binders of probe aNOTCH2, primary screen, biochemical, small-molecule microarray, 635/667 nm fluorescence (AID 1121); details: higher = more signal;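 note: score merges feature fluorescence read at 667 nm with its signal to noise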
[5] = molecular target: Carbonic anhydrase 2 (Homo sapiens) (UniProt P00918); experiment: CAII small-molecule binders, profiling panel, biochemical, small-molecule microarray, Alexa647-labelled CAII (AID 1122); details: CAII-A647 binding fluorescence, higher = more signal
[6] = COS7 lysate on small-molecule microarray, probe aHis, 635 nm (AID 1123); details: COS7 cell lysate, fluorescence, higher = more signal;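 note: z-score combines 667nm fluorescence intensity with signal-to-noise per printed compound spot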
[7] = compound binding in COS7 lysate, probe aLAP1, primary screen, cell lysate, small-molecule microarray (AID 1124); details: probe aLAP1, fluorescence, higher = more signal;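 note: lysate comes from COS7 cells expressing LAP1 and is applied at 0.3 µg/mL; score merges spot fluorescence near 667 nm with signal-to-noise over triplicate slides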
[8] = test system: Sam68 (KHDRBS1); experiment: Sam68 small-molecule binders, primary screen, biochemical, small-molecule microarray, 635 nm fluorescence (AID 1125); details: small-molecule microarray binding, higher = more signal;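 note: score merges 667 nm channel intensity with signal to noise over triplicate slides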
[9] = test system: Chordin-like protein 2 (CHRDL2); experiment: CHRDL2 small-molecule binders, primary screen, biochemical, small-molecule microarray, 635 nm fluorescence (AID 1126); details: small-molecule microarray binding, fluorescence 635 nm; higher = more signal;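 note: printed compound slides probed with Chrdl2 protein at 4 µg/mL for 1 h at 4 C; score merges 667 nm emission intensity with signal to noise over three replicate slides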
[10] = molecular target: Concanavalin-A (Canavalia ensiformis) (UniProt P02866); experiment: ConA small-molecule binders, primary screen, artefact control for SMM control protein annotation, biochemical, small-molecule microarray, Alexa647 label, 635 nm (AID 1127); details: ConA-A647 binding fluorescence, higher = more signal;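 note: z combines 667 nm emission intensity with signal-to-noise across three replicate slides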
Chain of Concanavalin-A (Canavalia ensiformis) (P02866 whole entry, looked up): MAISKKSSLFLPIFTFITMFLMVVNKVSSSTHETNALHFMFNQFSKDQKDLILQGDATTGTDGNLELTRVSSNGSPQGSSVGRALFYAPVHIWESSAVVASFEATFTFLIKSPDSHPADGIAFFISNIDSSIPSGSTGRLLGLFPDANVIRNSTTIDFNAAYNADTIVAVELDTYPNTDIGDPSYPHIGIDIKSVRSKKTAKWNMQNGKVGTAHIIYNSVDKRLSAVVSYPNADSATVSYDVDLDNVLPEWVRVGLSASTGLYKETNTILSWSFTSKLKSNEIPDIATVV

SMILES | composite z-score [1] | composite Z-score [2] | composite z-score [3] | composite z-score [4] | composite z-score [5] | composite z-score [6] | composite z-score [7] | composite z-score [8] | composite z-score [9] | composite z-score [10]
[N-]=[N+]=Nc1ccccc1[C@H]1OC(c2ccc(OCCCO)cc2)=N[C@@]1(Cc1ccccc1)C(=O)O | 0.59 | -0.001 (inactive) | 0.196 | -0.146 | 0.344 | 1.64 | 0.0378 | 1.31 | -0.392 | 0.619
O=C1OCCC/C=C\[C@H]2OC34C=CCN(c5ccc6ccccc6c5)C(=O)[C@H]3N(CCCCCCO)C(=O)[C@@H]4C12 (stereo not given in full) | 0.0499 | 0.611 (inactive) | -0.256 | -0.163 | 0.946 | -0.0749 | 0.978 | -0.468 | -1.65 | -0.83
Cc1ccc(S[C@]2(C(=O)NC3CC3)CC(=O)N(C3Cc4ccccc4C3)[C@@H]2c2ccc(CO)cc2)cc1 | 0.79 | 0.157 (inactive) | -0.161 | 0.016 | 0.628 | 1.81 | 0.845 | 0.963 | -0.759 | 0.356
COCCOC(=O)N1C(=O)[C@@]2(c3cc(C#Cc4ccc(OC)cc4)ccc31)[C@H](C(N)=O)[C@H]1C(=O)O[C@H](c3ccccc3)[C@H](c3ccccc3)N1[C@@H]2c1ccccc1OCCO | 0.73 | 0.611 (inactive) | 0.293 | 0.151 | 0.653 | 2.54 | 1.11 | 1.3 | 0.565 | 1.17
C=C(COC)/C(=C/C[C@@H](OC(C)=O)c1ccc(CO)o1)c1cnc2ccccc2c1 | 0.555 | 0.319 (inactive) | 0.25 | 0.0616 | 0.944 | 0.229 | 0.846 | 1.29 | 1.39 | 1.2
NCCCCCNC(=O)[C@@H]1C[C@@H]2C(=O)NCC(=O)N2[C@@H]1c1ccc(O)cc1 | 0.802 | 0.126 (inactive) | -0.0889 | -0.108 | 0.558 | 0.899 | 0.249 | 1.31 | 0.831 | 1.06
COCCOC(=O)N1C(=O)[C@@]2(c3cc(C#Cc4ccc(OC)cc4)ccc31)[C@H](C(=O)N1CCCCCCC1)[C@H]1C(=O)O[C@H](c3ccccc3)[C@H](c3ccccc3)N1[C@@H]2c1ccc(OCCO)cc1 | -1.25 | 3.51 (inactive) | 0.872 | 0.711 | 0.712 | 1.49 | 0.913 | 1.3 | 1.48 | 0.987
O=C(NCc1ccc(F)cc1)[C@H]1C[C@H]2C(=O)N[C@@H](Cc3ccccc3)C(=O)N2[C@H]1c1ccc(O)cc1 | -1.22 | 0.239 (inactive) | -0.323 | -0.159 | 0.606 | 1.56 | -0.516 | -0.109 | 0.371 | 0.368
C=CCOC(=O)[C@H]1[C@@H]2C(=O)O[C@@H](c3ccccc3)[C@@H](c3ccccc3)N2[C@@H](c2ccc(OCCOC(=O)[C@H]3C[C@H]4C(=O)N5CCC[C@H]5C(=O)N4[C@H]3c3ccc(O)cc3)cc2)[C@]12C(=O)Nc1ccc(I)cc12 | -0.124 | 5.37 (inactive) | 1.47 | 0.755 | 0.364 | 3.31 | 1.13 | 1.31 | 1.06 | 0.955
COc1ccc([Si](C)(C)[C@H]2[C@H](CCO)O[C@@]3(C(=O)N(Cc4ccc(N5C(=O)COc6ccccc65)cc4)c4ccccc43)[C@@H]2C)cc1 | 0.373 | 0.485 (inactive) | -0.241 | -0.176 | -0.05 | 0.303 | -0.0122 | 0.504 | -1.13 | -0.116
CCOC(=O)C[C@H]1[C@H](OC(=O)c2ccc(C(=O)c3ccccc3)cc2)[C@@H](NC(=O)c2ccc(-c3ccccc3)cc2)c2cc(OCCCO)ccc2N1C(=O)c1ccccc1 | 0.0256 | 2.04 (inactive) | -0.0411 | -0.11 | 0.0733 | 1.31 | 0.032 | 1.31 | 0.303 | 0.989
O=C1O[C@H](c2ccccc2)[C@H](c2ccccc2)N2[C@H]1[C@@H](C(=O)NC[C@H](O)c1ccccc1)[C@]1(C(=O)Nc3ccccc31)[C@H]2c1ccc(OCCO)cc1 | 0.466 | -0.249 (inactive) | -0.0647 | -0.082 | 0.59 | 1.67 | 0.218 | 1.31 | 0.25 | 1.14
CCCC=C(CCC)[C@@H](NS(=O)(=O)c1cccs1)c1ccc(C(=O)OC)cc1 | 1.06 | -0.227 (inactive) | 0.17 | 0.0592 | 0.748 | 2.94 | 0.157 | 1.32 | -1.19 | 1.17
O=C1OCC=C[C@H]2OC34C=CCN(c5ccc6ccccc6c5)C(=O)[C@H]3N(CCCCCCO)C(=O)[C@@H]4[C@@H]12 (stereo not given in full) | 0.39 | 0.164 (inactive) | -0.241 | -0.0472 | 0.837 | 0.818 | 0.941 | -1.42 | -0.677 | -0.486
COC(=O)[C@@]1(Cc2ccc(OC)cc2)[C@H]2c3cc(C(=O)N(C)C)n(CCN4CNCC4=O)c3C[C@H]2CN1C(=O)c1ccccc1 | 0.854 | -0.704 (inactive) | 0.0539 | 0.0228 | 0.879 | 0.287 | 0.898 | -0.668 | -0.386 | -0.61
COCCCN1C(=O)[C@@]2(c3ccc([N+](=O)[O-])cc3)CC(=O)N(C3CCCCC3)[C@@H]2c2ccc(CO)cc21 | -0.132 | 0.0221 (inactive) | -0.207 | -0.153 | -0.277 | 0.143 | -0.322 | 0.134 | 0.778 | 0.734
O=C1OCCC/C=C\[C@H]2OC34C=CCN(CCN5CCOCC5)C(=O)[C@H]3N(CCCO)C(=O)[C@@H]4C12 (stereo not given in full) | -0.843 | 0.546 (inactive) | -0.182 | -0.178 | 0.888 | 3.72 | 1.6 | -0.284 | -0.575 | 0.167
COc1ccc(C(O)C2C=CC3C(=O)N(C)C(=O)C3N2N2CCCCC2)c2ccccc12 (stereo not given) | 0.9 | 0.476 (inactive) | 0.432 | -0.0351 | 0.448 | 2.89 | -0.32 | 1.31 | -0.147 | 1.21
COc1cc(CO)cc(I)c1O[C@H]1C=C(C(=O)NCCO)C[C@@H](N(CCN2CCOCC2)C(=O)C2CCOC2)[C@@H]1O (stereo not given in full) | -1.02 | 0.0953 (inactive) | 0.189 | -0.0729 | 0.0321 | -0.204 | 0.459 | 0.322 | 0.486 | -0.169
COCCOC(=O)N1C(=O)[C@@]2(c3ccccc31)[C@H](c1ccccc1OCCO)N1[C@H](c3ccccc3)[C@H](c3ccccc3)OC(=O)[C@H]1[C@@H]2C(=O)Nc1nc2ccccc2s1 | 0.665 | 0.746 (inactive) | 0.133 | -0.089 | 0.481 | 1.52 | 1.69 | 1.31 | 0.651 | 1.18
COC(=O)c1c(CC[C@@H](CO)NC(=O)N[C@H](Cn2cc(Cc3ccccc3)nn2)C(C)C)oc(C(C)=O)c1C(=O)OC | 0.0007 | 0.255 (inactive) | -0.0159 | -0.202 | 0.43 | 0.889 | 0.0096 | 0.709 | 0.0618 | 0.321
